Screens deposited in PubChem BioAssay by several laboratories.
Compounds with a hit are over-represented: about 6.7% of the library has one in this group of screens.
Autofluor counter: flagged as autofluorescent in microsphere protease counterscreen. compound autofluorescence counterscreen, microsphere flow cytometry; stronger effect = higher value. fluorescence intensity (concentration not given with the values). 360,000 compounds, 3.1% hits. AID 624483; in the data active = fluorescence intensity above about 16000; inconclusive = no clear call, values can overlap the other calls
BoNT F protease: blocks Botulinum neurotoxin F light chain protease. inhibition, % at 10 µM. AID 588497. Multiplex microsphere protease cleavage assay, flow cytometry. 360,000 compounds, 0.22% hits; in the data active = inhibition above about 35%, passing the limit was not always enough; inconclusive = no clear call, values can overlap the other calls; also: plate controls were buffer without enzyme for full effect and enzyme alone for no effect
FBA Mtb inh: inhibitors of M. tuberculosis fructose-bisphosphate aldolase | purified M. tuberculosis FBA, fluorescence read-out | 360,000 compounds, 2.3% hits | inhibition, % at 1 µM | AID 588726 | P9WQA3; in the data active = inhibition above about 27%;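 also: 0% = vehicle and 100% = reference inhibitor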
Anthrax LF prot: inhibitors of Bacillus anthracis lethal factor protease; inhibition, % at 10 µM; multiplex microsphere protease cleavage assay, LF; AID 588501; P15917; 360,000 compounds, 0.12% hits; also: plate controls were buffer without enzyme for full effect and enzyme alone for no effect
GDH-TPI inh: inhibits GDH-TPI coupling enzymes, artifact for Mtb FBA screen. GDH-TPI coupled enzyme counterscreen, NADH absorbance. 360,000 compounds, 1.2% hits. inhibition, % at 4.8 µM. AID 588335; in the data active = inhibition above about 30%;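 also: 0% = DMSO wells and 100% = wells lacking the enzyme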
BoNT A protease: BoNT A light chain protease inhibition. 360,000 compounds, 0.17% hits. AID 588499. inhibition, % at 10 µM. multiplex microsphere protease substrate cleavage, flow cytometry; also: plate controls were buffer without enzyme for full effect and enzyme alone for no effect
* hit, by the source's call. Rule as the data show it, unless noted: active = inhibition above about 30%; inconclusive = no clear call, values can overlap the other calls; inactive = below that.

Screening COc1ccc(Cc2nc(-c3ccccc3)no2)cc1 returned Autofluor counter 21271*, BoNT F protease -3.9, FBA Mtb inh 0.1, Anthrax LF prot -1.8, GDH-TPI inh 0.7 and BoNT A protease -2.1.
Screening Cc1ccccc1OCc1nnc(SC(C)C(=O)O)n1-c1ccccc1 (stereo not drawn) returned Autofluor counter 3725, BoNT F protease -11.7, FBA Mtb inh -1.5, Anthrax LF prot -5.1, GDH-TPI inh 5.3 and BoNT A protease -0.3.
For Cc1ccc(N2CC(C(=O)Nc3ccc(N(C)C)cc3)CC2=O)cc1C (stereo not drawn) the results were Autofluor counter 19991*, BoNT F protease -1.6, FBA Mtb inh -0.2, Anthrax LF prot -3.4, GDH-TPI inh 8.5 and BoNT A protease 0.8.
For CC(Oc1ccccc1F)c1ccnc2nc(/N=C/N(C)C)nn12 (stereo not drawn) the results were Autofluor counter 4502, BoNT F protease 0.1, FBA Mtb inh 5.3, Anthrax LF prot 3.0, GDH-TPI inh 21.1 and BoNT A protease 0.9.
For CC(C)c1cc(CNC(=O)C2CCC(=O)N(Cc3ccccc3F)C2)on1 (stereo not drawn) the results were Autofluor counter 6466, BoNT F protease -7.6, FBA Mtb inh 1.6, Anthrax LF prot -3.8, GDH-TPI inh 1.4 and BoNT A protease -2.3.
O=C(Nc1cccc(Br)c1)/C(=C\c1cccnc1)NC(=O)c1ccco1 was read as Autofluor counter 6507, BoNT F protease -2.8, FBA Mtb inh 2.4, Anthrax LF prot 3.9, GDH-TPI inh 5.5 and BoNT A protease 0.0.
Screening COc1ccc(S(=O)(=O)Nc2cc(C(=O)NCCC(C)C)ccc2N2CCOCC2)cc1 returned Autofluor counter 23444*, BoNT F protease -2.7, FBA Mtb inh 6.3, Anthrax LF prot 0.1, GDH-TPI inh 0.6 and BoNT A protease -0.8.
`O=C(NC1CCCCC1)n1c(=O)oc2ccc(Cl)cc21` gave Autofluor counter 23566*, BoNT F protease -1.4, FBA Mtb inh -1.4, Anthrax LF prot -2.3, GDH-TPI inh 0.6 and BoNT A protease -1.1.
Screening Cc1cc(C)c(OCCN2C(=O)NC(C)(C)C2=O)c(Cl)c1 returned Autofluor counter 22616*, BoNT F protease 0.5, FBA Mtb inh -0.8, Anthrax LF prot -1.9, GDH-TPI inh -10.2 and BoNT A protease 0.2.
`COCCNCCCCOc1c(Cl)cc(C)cc1Br` gave Autofluor counter 20464*, BoNT F protease -2.2, FBA Mtb inh 0.1, Anthrax LF prot -4.6, GDH-TPI inh -8.9 and BoNT A protease 0.1.
`Cc1ccc(-c2nnn(CC(=O)N(CC3CCCO3)C(C(=O)NC3CCCC3)c3ccc(O)cc3)n2)o1` (stereo not drawn) gave Autofluor counter 3214, BoNT F protease -0.2, FBA Mtb inh 5.9, Anthrax LF prot 3.9, GDH-TPI inh 2.5 and BoNT A protease 0.1.
O=c1cc(-c2ccccc2)c2ccc(O)c(CN3CCCCC3)c2o1 was read as Autofluor counter 10103, BoNT F protease -6.0, FBA Mtb inh 8.0, Anthrax LF prot -5.6, GDH-TPI inh -0.5 and BoNT A protease -2.0.
`Cc1cc(C(=O)Nc2nnc(-c3ccccc3)s2)no1` gave Autofluor counter 2476, BoNT F protease 1.6, FBA Mtb inh -3.3, Anthrax LF prot 5.4, GDH-TPI inh 32.3* and BoNT A protease 0.1.
`O=C(Nc1ccccc1)C1CCCCC1` gave Autofluor counter 21764*, BoNT F protease -0.9, FBA Mtb inh -2.8, Anthrax LF prot -0.9, GDH-TPI inh 6.8 and BoNT A protease inconclusive.
Screening O=C(N/N=C/c1ccc([N+](=O)[O-])cc1)c1cccnc1 returned Autofluor counter 3543, BoNT F protease -7.1, FBA Mtb inh 0.1, Anthrax LF prot 4.7, GDH-TPI inh 28.2 and BoNT A protease -0.2.
`O=C(NNC(=S)NC(=O)c1ccccc1)c1ccc(O)cc1` gave Autofluor counter 3662, BoNT F protease -7.4, FBA Mtb inh -0.9, Anthrax LF prot 9.2, GDH-TPI inh 4.6 and BoNT A protease -3.5.
Screening CC(C(=O)O)C1SC(=O)NC1=O (stereo not drawn) returned Autofluor counter 2405, BoNT F protease 2.2, FBA Mtb inh 2.2, Anthrax LF prot -3.7, GDH-TPI inh 5.7 and BoNT A protease -0.4.
For Cc1ccc(S(=O)(=O)CNC(=S)c2cccc(C)c2)cc1 the results were Autofluor counter 10274, BoNT F protease -7.4, FBA Mtb inh 0.9, Anthrax LF prot -1.8, GDH-TPI inh -2.4 and BoNT A protease -0.7.
`CCn1cc(C(=O)O)c(=O)c2cc(F)c(N3CCNCC3)cc21` gave Autofluor counter 5519, BoNT F protease -9.9, FBA Mtb inh 55.4*, Anthrax LF prot 3.8, GDH-TPI inh 26.6 and BoNT A protease -0.5.
For CN1CCN(C(=O)CN(Cc2ccccc2)S(C)(=O)=O)CC1 the results were Autofluor counter 22469*, BoNT F protease 0.3, FBA Mtb inh -0.9, Anthrax LF prot 1.1, GDH-TPI inh 3.1 and BoNT A protease 0.0.
Screening COc1ccc(NC(=O)c2cccnc2Nc2ccccc2)cc1 returned Autofluor counter 23086*, BoNT F protease -11.4, FBA Mtb inh 0.3, Anthrax LF prot -0.2, GDH-TPI inh 4.9 and BoNT A protease -8.4.
Cc1ccc(-n2nc(C)c3c2OC(N)=C(C#N)C3c2ccc(F)cc2)cc1 (stereo not drawn) was read as Autofluor counter 22457*, BoNT F protease -1.2, FBA Mtb inh 2.0, Anthrax LF prot 0.9, GDH-TPI inh 14.7 and BoNT A protease -0.3.
Screening Cc1ccc2c(CSc3nc4nc(C)cc(C)n4n3)cc(=O)oc2c1 returned Autofluor counter 3223, BoNT F protease 0.0, FBA Mtb inh 0.9, Anthrax LF prot 3.2, GDH-TPI inh 4.1 and BoNT A protease -0.3.
`O=C(CSc1nccn(-c2ccc(Br)cc2)c1=O)NC1CCCC1` gave FBA Mtb inh 2.8 and GDH-TPI inh 23.7.
Screening CCCS(=O)(=O)NC(=O)C1(C)CCCN(C(=O)c2cccc3ccccc23)C1 (stereo not drawn) returned Autofluor counter 3814, BoNT F protease -3.2, FBA Mtb inh -1.3, Anthrax LF prot -1.3, GDH-TPI inh 1.8 and BoNT A protease 0.0.
